# In ChEMBL document CHEMBL2218924, “A broad activity screen in support of a chemogenomic map for kinase signalling research and drug discovery” (Biochem J, 2013):
# Key:
# [1] = target: T1, Ephrin type-A receptor 3 (Homo sapiens) (UniProt P29320); conditions: at 10 µM
# T1 sequence (whole entry): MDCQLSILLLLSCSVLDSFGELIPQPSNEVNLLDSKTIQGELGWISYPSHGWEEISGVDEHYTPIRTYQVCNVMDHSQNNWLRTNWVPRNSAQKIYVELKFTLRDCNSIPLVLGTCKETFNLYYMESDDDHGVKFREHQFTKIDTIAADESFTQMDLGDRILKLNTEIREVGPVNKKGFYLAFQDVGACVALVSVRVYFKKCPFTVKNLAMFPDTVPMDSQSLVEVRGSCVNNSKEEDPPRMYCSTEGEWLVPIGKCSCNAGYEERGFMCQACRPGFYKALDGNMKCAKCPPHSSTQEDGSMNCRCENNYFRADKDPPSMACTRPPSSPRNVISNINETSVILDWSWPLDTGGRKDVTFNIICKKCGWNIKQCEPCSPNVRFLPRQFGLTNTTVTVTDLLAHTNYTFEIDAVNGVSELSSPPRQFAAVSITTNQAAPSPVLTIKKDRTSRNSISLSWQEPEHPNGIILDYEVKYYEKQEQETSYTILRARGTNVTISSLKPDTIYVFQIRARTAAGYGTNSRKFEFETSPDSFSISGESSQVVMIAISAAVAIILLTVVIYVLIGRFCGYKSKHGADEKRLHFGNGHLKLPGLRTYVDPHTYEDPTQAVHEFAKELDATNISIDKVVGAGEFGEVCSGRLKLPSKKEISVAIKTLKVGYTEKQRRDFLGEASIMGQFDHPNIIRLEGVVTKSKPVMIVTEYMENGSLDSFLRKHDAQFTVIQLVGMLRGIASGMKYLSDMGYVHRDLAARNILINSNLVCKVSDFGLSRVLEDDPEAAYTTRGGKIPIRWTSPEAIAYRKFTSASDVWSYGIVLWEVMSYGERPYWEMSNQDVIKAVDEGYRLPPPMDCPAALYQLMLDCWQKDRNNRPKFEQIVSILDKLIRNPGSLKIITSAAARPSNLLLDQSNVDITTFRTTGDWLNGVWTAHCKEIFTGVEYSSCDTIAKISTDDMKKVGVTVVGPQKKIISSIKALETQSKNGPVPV
# [2] = target: Ephrin type-A receptor 7 (Homo sapiens) (UniProt Q15375); conditions: at 1 µM
# [3] = target: Ephrin type-A receptor 7 (Homo sapiens) (UniProt Q15375); conditions: at 10 µM
# [4] = target: T2, Ephrin type-B receptor 1 (Homo sapiens) (UniProt P54762); conditions: at 1 µM
# T2 sequence (whole entry): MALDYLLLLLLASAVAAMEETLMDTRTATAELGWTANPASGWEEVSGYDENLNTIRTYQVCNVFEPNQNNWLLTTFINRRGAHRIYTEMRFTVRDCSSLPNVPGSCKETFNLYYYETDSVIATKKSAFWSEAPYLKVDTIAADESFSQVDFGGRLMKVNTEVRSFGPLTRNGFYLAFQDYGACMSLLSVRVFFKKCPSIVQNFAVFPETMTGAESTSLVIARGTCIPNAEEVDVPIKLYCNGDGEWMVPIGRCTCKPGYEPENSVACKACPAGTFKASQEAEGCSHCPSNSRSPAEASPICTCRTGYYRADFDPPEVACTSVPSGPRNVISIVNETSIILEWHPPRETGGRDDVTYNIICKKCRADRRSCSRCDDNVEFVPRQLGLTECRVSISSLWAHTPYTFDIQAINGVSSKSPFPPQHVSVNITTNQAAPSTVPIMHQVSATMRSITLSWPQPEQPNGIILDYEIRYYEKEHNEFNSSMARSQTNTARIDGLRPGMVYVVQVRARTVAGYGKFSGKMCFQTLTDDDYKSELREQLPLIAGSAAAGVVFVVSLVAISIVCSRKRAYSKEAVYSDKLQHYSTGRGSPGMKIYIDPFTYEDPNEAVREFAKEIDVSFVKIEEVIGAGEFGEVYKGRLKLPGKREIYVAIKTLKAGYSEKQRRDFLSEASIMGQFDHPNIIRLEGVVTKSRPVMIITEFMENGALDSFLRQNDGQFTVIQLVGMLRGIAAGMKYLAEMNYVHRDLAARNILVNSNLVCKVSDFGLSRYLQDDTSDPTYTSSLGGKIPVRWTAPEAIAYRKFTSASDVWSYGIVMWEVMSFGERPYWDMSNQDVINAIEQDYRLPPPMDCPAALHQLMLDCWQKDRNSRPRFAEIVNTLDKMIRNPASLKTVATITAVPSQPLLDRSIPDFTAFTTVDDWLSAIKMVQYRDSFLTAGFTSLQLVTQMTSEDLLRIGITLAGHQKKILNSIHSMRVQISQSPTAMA
# [5] = target: T2, Ephrin type-B receptor 1 (Homo sapiens); conditions: at 10 µM
# [6] = target: T3, Ephrin type-B receptor 3 (Homo sapiens) (UniProt P54753); conditions: at 1 µM
# T3 sequence (whole entry): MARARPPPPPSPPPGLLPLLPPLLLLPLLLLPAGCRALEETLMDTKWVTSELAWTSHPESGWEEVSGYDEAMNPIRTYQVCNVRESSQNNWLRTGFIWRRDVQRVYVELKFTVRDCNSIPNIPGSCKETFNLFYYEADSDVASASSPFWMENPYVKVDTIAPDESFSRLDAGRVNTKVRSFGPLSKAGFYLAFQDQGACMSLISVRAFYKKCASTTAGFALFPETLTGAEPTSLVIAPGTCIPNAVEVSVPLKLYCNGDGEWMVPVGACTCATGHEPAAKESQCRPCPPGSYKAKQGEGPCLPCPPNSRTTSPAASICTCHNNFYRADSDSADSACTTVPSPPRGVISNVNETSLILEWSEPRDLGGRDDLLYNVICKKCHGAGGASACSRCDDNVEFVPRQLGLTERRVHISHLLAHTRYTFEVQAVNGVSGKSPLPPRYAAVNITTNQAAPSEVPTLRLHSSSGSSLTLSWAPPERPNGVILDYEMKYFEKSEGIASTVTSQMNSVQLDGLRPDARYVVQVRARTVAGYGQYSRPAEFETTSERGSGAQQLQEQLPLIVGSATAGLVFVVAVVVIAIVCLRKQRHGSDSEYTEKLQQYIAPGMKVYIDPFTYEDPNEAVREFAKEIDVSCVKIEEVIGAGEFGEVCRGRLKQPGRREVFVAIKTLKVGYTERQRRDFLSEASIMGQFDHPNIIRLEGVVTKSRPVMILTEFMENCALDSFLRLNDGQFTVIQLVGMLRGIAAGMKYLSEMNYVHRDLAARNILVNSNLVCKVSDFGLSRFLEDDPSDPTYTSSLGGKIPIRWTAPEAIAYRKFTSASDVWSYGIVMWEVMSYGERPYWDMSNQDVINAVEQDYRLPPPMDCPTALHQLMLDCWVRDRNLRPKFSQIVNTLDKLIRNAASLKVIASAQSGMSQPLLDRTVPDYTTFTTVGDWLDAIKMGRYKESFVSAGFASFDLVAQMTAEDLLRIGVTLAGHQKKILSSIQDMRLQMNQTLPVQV
# [7] = target: T3, Ephrin type-B receptor 3 (Homo sapiens); conditions: at 10 µM
# [8] = target: T4, Ephrin type-B receptor 4 (Homo sapiens) (UniProt P54760); conditions: at 1 µM
# T4 sequence (whole entry): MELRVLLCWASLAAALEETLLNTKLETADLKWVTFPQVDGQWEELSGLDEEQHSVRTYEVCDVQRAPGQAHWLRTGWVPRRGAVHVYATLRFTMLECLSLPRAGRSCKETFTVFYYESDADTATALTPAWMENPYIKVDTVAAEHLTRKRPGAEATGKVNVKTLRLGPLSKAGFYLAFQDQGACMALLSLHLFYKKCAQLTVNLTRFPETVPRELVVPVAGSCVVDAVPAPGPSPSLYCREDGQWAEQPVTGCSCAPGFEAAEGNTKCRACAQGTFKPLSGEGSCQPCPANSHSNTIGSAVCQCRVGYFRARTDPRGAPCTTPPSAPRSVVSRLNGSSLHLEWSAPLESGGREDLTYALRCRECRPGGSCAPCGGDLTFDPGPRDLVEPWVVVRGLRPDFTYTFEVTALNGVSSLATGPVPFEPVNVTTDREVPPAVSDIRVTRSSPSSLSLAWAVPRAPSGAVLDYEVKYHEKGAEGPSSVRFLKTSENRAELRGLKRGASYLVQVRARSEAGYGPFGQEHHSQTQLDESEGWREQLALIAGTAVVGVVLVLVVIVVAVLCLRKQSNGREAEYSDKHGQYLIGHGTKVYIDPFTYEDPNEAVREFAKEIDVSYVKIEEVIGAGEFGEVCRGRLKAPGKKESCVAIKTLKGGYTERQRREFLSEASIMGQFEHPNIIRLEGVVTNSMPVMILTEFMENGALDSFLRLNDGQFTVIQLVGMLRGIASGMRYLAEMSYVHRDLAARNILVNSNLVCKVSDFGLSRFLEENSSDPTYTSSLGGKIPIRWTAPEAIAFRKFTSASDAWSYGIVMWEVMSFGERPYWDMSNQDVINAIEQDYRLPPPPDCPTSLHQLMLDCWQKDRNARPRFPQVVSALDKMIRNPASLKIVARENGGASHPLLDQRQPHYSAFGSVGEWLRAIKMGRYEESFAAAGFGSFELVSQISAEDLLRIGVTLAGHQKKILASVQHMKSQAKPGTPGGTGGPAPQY
# [9] = target: T4, Ephrin type-B receptor 4 (Homo sapiens); conditions: at 10 µM
# [10] = target: Receptor tyrosine-protein kinase erbB-4 (Homo sapiens) (UniProt Q15303); conditions: at 10 µM
# [11] = target: Focal adhesion kinase 1 (Homo sapiens) (UniProt Q05397); conditions: at 1 µM
# [12] = target: Ephrin type-A receptor 5 (Homo sapiens) (UniProt P54756); conditions: at 1 µM
# [13] = target: Ephrin type-A receptor 5 (Homo sapiens) (UniProt P54756); conditions: at 10 µM
# Ephrin type-A receptor 7 (Homo sapiens), sequence (Q15375 28-998 limits assumed): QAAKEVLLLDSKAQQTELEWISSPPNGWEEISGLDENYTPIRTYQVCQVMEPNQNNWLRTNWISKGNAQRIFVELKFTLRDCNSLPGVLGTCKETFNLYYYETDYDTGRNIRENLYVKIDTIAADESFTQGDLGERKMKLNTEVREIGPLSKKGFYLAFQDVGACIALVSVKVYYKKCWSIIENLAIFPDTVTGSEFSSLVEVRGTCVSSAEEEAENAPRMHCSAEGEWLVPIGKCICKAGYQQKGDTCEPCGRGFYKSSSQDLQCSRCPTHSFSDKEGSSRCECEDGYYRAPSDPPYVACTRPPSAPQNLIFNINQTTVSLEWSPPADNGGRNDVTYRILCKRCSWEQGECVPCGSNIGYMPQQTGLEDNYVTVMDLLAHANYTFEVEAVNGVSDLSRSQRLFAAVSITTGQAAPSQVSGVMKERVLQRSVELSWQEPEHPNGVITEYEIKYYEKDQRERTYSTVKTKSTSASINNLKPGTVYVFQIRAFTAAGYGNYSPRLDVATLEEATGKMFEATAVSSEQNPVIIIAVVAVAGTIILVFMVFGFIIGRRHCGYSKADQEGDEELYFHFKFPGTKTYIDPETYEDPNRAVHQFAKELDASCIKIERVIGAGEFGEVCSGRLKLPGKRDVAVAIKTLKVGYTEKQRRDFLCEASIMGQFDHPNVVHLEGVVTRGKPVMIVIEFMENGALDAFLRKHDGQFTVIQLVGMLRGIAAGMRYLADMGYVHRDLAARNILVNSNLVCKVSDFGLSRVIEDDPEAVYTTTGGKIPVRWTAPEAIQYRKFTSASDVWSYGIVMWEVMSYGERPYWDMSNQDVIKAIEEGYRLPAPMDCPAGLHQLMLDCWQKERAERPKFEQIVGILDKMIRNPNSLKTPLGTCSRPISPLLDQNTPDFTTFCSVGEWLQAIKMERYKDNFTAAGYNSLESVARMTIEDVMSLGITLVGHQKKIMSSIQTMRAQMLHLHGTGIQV
# Receptor tyrosine-protein kinase erbB-4 (Homo sapiens), sequence (Q15303 whole entry): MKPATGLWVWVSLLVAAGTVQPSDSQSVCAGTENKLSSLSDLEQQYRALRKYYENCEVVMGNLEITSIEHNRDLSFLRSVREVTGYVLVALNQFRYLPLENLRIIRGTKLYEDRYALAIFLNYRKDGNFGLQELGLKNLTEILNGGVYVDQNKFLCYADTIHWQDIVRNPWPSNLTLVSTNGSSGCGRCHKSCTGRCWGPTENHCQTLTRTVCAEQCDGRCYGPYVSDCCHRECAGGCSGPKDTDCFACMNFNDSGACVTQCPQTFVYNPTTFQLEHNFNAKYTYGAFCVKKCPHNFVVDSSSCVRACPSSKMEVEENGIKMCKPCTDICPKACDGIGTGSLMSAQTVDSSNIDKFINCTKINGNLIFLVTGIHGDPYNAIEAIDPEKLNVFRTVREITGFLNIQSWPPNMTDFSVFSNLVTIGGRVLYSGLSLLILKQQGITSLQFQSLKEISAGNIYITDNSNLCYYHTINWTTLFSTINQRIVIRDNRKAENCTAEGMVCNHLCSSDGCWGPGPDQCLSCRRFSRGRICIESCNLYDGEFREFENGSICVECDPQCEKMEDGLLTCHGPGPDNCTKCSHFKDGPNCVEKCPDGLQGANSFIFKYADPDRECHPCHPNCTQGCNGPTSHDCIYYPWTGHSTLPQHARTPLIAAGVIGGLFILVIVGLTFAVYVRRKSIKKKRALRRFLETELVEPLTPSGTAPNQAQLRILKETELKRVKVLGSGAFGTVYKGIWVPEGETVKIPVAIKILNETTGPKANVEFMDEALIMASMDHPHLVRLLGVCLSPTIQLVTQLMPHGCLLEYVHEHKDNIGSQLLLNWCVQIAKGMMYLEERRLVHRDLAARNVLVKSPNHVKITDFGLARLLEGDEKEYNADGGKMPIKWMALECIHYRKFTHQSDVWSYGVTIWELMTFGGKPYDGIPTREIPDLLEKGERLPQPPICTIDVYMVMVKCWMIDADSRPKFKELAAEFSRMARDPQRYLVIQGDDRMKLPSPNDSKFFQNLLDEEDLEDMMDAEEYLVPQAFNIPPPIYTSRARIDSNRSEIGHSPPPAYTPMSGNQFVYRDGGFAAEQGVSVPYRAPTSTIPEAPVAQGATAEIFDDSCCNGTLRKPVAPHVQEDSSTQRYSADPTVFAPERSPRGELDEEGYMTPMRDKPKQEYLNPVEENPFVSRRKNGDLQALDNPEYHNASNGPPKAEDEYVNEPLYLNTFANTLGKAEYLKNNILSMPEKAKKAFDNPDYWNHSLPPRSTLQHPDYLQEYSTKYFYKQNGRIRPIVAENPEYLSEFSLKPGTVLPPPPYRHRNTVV
# Focal adhesion kinase 1 (Homo sapiens), sequence (Q05397 2-1052 limits assumed): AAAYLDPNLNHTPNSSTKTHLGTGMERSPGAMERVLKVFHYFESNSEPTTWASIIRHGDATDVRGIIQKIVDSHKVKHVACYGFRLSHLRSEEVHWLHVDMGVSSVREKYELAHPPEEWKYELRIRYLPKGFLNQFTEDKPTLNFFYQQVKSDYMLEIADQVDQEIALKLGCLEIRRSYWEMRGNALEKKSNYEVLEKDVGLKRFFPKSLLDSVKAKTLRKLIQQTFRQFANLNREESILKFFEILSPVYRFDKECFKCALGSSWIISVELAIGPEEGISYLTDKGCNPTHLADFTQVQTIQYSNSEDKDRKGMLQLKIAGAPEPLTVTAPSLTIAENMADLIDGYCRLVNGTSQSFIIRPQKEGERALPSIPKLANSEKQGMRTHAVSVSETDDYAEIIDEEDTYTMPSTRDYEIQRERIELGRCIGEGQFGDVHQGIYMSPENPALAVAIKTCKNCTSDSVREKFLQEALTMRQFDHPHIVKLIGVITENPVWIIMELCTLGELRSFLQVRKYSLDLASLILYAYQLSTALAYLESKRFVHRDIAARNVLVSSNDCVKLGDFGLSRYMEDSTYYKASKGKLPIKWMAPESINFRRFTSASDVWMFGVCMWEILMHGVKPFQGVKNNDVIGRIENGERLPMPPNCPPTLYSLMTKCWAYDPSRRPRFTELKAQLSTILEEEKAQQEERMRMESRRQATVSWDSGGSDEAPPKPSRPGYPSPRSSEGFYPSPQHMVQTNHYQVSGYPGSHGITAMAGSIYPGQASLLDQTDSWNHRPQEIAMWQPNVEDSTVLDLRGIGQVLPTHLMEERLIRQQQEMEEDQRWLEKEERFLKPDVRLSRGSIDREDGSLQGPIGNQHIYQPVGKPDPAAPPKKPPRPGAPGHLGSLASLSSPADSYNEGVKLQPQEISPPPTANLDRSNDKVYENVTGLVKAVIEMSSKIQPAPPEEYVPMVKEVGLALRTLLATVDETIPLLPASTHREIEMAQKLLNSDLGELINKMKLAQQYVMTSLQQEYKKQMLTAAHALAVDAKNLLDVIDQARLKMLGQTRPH
# Ephrin type-A receptor 5 (Homo sapiens), sequence (P54756 whole entry): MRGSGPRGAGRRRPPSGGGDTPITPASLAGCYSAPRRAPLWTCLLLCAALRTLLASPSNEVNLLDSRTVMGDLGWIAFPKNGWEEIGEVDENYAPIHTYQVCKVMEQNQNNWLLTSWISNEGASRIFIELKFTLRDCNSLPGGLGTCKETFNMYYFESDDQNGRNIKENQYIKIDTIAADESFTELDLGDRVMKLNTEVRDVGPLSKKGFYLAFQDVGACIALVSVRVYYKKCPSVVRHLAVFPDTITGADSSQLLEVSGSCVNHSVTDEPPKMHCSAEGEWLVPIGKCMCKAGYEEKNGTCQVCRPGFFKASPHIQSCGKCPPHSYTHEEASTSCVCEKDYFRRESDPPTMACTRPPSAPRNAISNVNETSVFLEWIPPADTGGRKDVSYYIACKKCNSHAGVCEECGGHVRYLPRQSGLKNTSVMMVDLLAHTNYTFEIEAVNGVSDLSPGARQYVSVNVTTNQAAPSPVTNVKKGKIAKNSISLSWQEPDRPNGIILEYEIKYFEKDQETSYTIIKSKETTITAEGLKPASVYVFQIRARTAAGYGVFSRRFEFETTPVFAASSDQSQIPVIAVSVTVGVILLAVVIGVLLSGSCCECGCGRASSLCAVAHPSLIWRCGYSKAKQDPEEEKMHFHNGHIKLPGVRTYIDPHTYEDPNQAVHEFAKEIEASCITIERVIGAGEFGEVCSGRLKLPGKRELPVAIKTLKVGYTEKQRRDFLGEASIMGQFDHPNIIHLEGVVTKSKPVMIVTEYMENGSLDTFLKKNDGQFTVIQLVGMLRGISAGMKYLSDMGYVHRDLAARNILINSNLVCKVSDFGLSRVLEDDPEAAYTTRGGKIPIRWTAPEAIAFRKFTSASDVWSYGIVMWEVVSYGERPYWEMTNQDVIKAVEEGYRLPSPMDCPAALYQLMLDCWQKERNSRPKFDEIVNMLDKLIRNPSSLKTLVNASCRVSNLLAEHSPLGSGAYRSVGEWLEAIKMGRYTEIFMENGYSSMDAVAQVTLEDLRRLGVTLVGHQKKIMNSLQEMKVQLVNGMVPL
Compound,residual activity [1] [%],residual activity [2] [%],residual activity [3] [%],residual activity [4] [%],residual activity [5] [%],residual activity [6],residual activity [7] [%],residual activity [8] [%],residual activity [9] [%],residual activity [10] [%],residual activity [11] [%],residual activity [12] [%],residual activity [13] [%]
c1ccc(-c2cnc(Nc3ccc(OCCN4CCCC4)cc3)s2)cc1,69,104,76,104,65,112% (inactive),120,109,64,61,132,–,–
NCCNc1ncc(C(N)=O)c(Nc2cccc(C(F)(F)F)c2)n1,–,–,72,–,–,113% (inactive),111,102,101,75,64,102,74
